About 1,000 (0.67%) of roughly 150,000 compounds were called active. No stated cut-off is given here; in the data, active means % elongation below about 90%; inactive means the rest, inconclusive results apart. The sample as a whole holds a higher share of actives than the screen did.
Target: Genome polyprotein (Poliovirus type 1 (strain Mahoney)) (UniProt P03300)
Test: inhibitors of poliovirus polymerase RNA elongation – biochemical, fluorescence polarization, total intensity, primary screen (AID 588519); on z-score: compound at 16.7 µg/mL
Conditions: stronger effect = lower value; for % elongation: compound at 16.7 µg/mL; for z-score: measured here: FP z-score
[1] = measured here: total intensity read-out

Genome polyprotein (Poliovirus type 1 (strain Mahoney)), sequence (P03300 1749-2209 limits assumed): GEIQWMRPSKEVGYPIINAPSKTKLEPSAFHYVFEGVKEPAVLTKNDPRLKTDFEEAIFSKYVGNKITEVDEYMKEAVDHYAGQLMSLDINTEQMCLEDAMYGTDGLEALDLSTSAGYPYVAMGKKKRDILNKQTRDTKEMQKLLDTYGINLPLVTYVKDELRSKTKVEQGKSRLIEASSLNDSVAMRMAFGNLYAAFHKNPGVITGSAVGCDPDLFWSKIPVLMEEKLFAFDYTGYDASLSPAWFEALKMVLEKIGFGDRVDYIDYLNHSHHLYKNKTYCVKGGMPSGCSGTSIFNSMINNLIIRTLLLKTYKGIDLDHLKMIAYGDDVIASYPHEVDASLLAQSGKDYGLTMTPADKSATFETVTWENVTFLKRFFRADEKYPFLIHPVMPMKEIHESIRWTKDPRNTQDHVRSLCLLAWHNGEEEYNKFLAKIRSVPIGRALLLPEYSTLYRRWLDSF

| Structure (SMILES) | % elongation | z-score | % elongation [1] |
| --- | --- | --- | --- |
| CN1CCc2c(c(S)[nH]c(=S)c2C#N)C1 | -17% (active) | -18.2 | 48% |
| CCN(C(=O)c1sc2nc3n(c(=O)c2c1C)CCCC3)c1ccccc1 | 100% (inactive) | -1.2 | 100% |
| O=C(Sc1ccc(Oc2ccc(SC(=O)c3ccco3)cc2)cc1)c1ccco1 | 44% (active) | -11.5 | 51% |
| CCNC(=O)N1c2ccccc2Sc2ccccc21 | 101% (inactive) | 0.2 | 103% |
| O=C(CSc1nc2c(c(=O)[nH]1)CN(Cc1ccc3c(c1)OCO3)CC2)Nc1cc(F)ccc1F | 108% (inactive) | 0 | 107% |
| Cc1c(NC(=O)Cc2ccc(S(=O)(=O)N3CCCCC3)cc2)c(=O)n(-c2ccccc2)n1C | 102% (inactive) | -0.1 | 108% |
| CCc1cc(=O)oc2c(C)c3c(cc12)CN(Cc1ccccc1)CO3 | 100% (inactive) | -0.7 | 104% |
| O=C1CCC(=O)N1C(c1ccccc1)c1ccccc1 | 104% (inactive) | 0.6 | 103% |
| COc1ccc(S(=O)(=O)NCCSc2nnnn2-c2ccccc2)cc1 | 75% (active) | -7.9 | 73% |
| Cc1ccc2nc(C)cc(Nc3ccccc3)c2c1 | 101% (inactive) | -0.1 | 105% |
| Cc1ccc(Cn2c(CNC(=O)c3ccccc3)nc3ccccc32)cc1 | 100% (inactive) | -0.3 | 104% |
| CCn1c2ccccc2c2cc(P(=S)(OC)OC)ccc21 | 81% (active) | -2.3 | 86% |
| O=C(CC12CC3CC(CC(C3)C1)C2)Nc1noc2ccccc12 | 101% (inactive) | -0.1 | 102% |
| Cc1cccc(OCCOc2ccc(Br)cc2/C=C2\SC(=S)NC2=O)c1 | 101% (inactive) | -0.2 | 104% |
| NC(=S)N1CCCCC1 | 99% (inactive) | -0.1 | 100% |
| O=C(COC(=O)C1CCC(=O)N1)Nc1nc(-c2ccccc2)cs1 (stereo not drawn) | 101% (inactive) | -0.2 | 104% |
| COC(=O)CC(N)c1ccc(Cl)cc1 (stereo not drawn) | 103% (inactive) | 0.2 | 106% |
| NC(=O)c1cccc(N2C(=O)c3ccccc3C2=O)c1 | 105% (inactive) | 0.2 | 102% |
| O=C1c2ccccc2C(=O)N1CC1OCc2ccccc2CO1 | 103% (inactive) | 0.3 | 110% |
| COc1cc(OC)c(N(C)C(=O)c2ccc3c(=O)n4c(nc3c2)CCCCC4)cc1Cl | 105% (inactive) | 0.9 | 109% |
| CCOc1ccc2nc(NC(=O)c3ccccc3OC)sc2c1 | 99% (inactive) | -0.1 | 92% |
| CCCc1nc2c3ccccc3ncn2n1 | 105% (inactive) | 0.4 | 113% |
| COc1ccc(CN2CNc3c(c(C)nn3-c3ccccc3)C2)cc1 | 100% (inactive) | -1 | 106% |
| S=C(c1ccc(-c2ccc(Cl)cc2)o1)N1CCN(c2ccccc2)CC1 | 63% (active) | -4.2 | 70% |
| CCOC(=O)C1=C(C)NC(=O)NC1c1c(Cl)nc2c(C)cccn2c1=O (stereo not drawn) | 104% (inactive) | 0 | 109% |
| CCN1CCN(C(=O)C2CCCCC2C(=O)O)CC1 (stereo not drawn) | 102% (inactive) | 0 | 103% |
